Compound activity from PubChem.
An excerpt weighted towards active compounds, which were near 10% of everything screened.
G9a inh = inhibitors of human histone lysine methyltransferase G9a. Q96KQ7. G9a H3K9 monomethylation, AlphaScreen, 2 h. Potency, µM (doses to about 102 µM), actives largely listed as inhibitors. 8.8% of 350,000 active; note: nearly all actives have a fitted effect of over 75% in size
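AlphaScreen read-out: biotin-H3K9 peptide (500 nM) methylation by 20 nM enzyme with 20 uM SAM, 2 h at room temperature after 15 min compound preincubation; anti-monomethyl H3K9 antibody plus donor/acceptor beads, 10 min dark.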
L3MBTL1 inh = inhibitors of human L3MBTL1 | Q9Y468 | AlphaScreen L3MBTL1–H3K9me1 peptide binding | Potency, µM (top dose mostly 57.1 µM), hits mostly inhibitors | 0.66% of 230,000 active | AID 485360; note: nearly all actives have a fitted effect of over 60% in size
Target sequence (Q9Y468 whole entry, looked up): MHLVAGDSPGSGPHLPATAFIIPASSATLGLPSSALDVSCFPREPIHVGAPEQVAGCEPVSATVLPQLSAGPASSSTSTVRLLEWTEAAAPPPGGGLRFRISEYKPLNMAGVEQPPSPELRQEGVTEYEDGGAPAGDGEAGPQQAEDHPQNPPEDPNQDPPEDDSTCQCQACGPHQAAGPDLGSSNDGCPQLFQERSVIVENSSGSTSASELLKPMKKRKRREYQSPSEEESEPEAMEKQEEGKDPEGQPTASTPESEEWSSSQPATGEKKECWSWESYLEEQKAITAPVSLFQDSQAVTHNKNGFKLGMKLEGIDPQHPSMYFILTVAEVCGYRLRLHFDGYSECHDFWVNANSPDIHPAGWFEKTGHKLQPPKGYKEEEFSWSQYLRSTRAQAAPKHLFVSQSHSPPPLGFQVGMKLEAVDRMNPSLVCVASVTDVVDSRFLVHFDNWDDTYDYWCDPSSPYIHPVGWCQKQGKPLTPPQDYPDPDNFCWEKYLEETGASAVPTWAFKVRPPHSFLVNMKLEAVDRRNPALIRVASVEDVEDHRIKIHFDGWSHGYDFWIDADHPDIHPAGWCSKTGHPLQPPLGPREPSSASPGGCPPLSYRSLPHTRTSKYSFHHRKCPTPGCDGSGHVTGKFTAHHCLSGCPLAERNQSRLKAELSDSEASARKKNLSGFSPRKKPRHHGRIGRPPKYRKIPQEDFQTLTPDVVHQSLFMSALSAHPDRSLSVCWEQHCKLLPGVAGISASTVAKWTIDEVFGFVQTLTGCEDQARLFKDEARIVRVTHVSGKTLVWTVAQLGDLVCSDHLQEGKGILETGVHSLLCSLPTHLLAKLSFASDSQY
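Read-out is AlphaScreen signal from streptavidin donor and nickel chelate acceptor beads (10 ug/mL final each) bridging L3MBTL1 (50 nM) and biotinylated K9-monomethylated H3(1-15) peptide (75 nM), after 30 min compound exposure at room temperature.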
GLS inh = blocks human kidney-isoform glutaminase activity | O94925 | GLS enzymatic activity, qHTS titration | Potency, µM (highest dose often 45.5 µM), usual class: inhibitors | 0.21% of 410,000 active
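Human kidney-isoform GLS in 45 mM KH2PO4 pH 8.2, 0.02% Tween-20, with compound, started with 1mM L-Glutamine (added stock). Glutamate oxidase/HRP/Amplex red coupled fluorescence read at start and after 30 min at RT.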
JMJD2A Tudor inh = inhibitors of human JMJD2A Tudor domain; O75164; AlphaScreen JMJD2A-Tudor / H3K4me3 peptide binding; Potency, µM (doses to about 114 µM), most hits filed as inhibitors; 4.4% of 390,000 active; AID 504339; note: nearly all actives have a fitted effect of over 50% in size
HP1b binding inh = HP1-beta chromodomain-methylated histone interaction inhibition; Potency, µM (doses to about 114 µM), most hits filed as inhibitors; P83916; 0.56% of 390,000 active; AlphaScreen HP1-beta / biotin-H3K9me3 peptide binding; AID 540317; note: nearly all actives have a fitted effect of over 70% in size
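HP1-beta protein (50 nM final) preincubated 30 min at room temperature with biotinylated H3(1-18)K9me3 peptide (50 nM) in PBS pH 7.4, 0.01% Tween-20, then compound added for 30 min. AlphaScreen streptavidin donor/nickel chelate acceptor beads (10 ug/mL final), 30 min dark, luminescence read.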
BAZ2B inh = blocks human BAZ2B. Q9UIF8. AlphaScreen BAZ2B-H3K14Ac peptide displacement. Potency, µM (highest dose often 114 µM), hits mostly inhibitors. 4.4% of 360,000 active. AID 504333; note: nearly all actives have a fitted effect of over 60% in size
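Complex of BAZ2B and biotin-H3K14Ac (50 nM apiece) forms over 30 min at RT, then faces library compounds up to 110 uM for another 30 min; AlphaScreen beads added, 20 min dark incubation, luminescence read.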
Numbers stand for hits; n = inactive; u = inconclusive; x = not tested or not shown; [ ] = another dose, or the depositor's remark. Calls come from the whole dose curve; as a rule, active = well fitted curve in the direction sought with a large enough effect; inconclusive = small, poorly fitted or top-dose-only effect, or another doubt; inactive = no such curve, though single readings can be large; an effect the other way counts as inactive or inconclusive.

SMILES | G9a inh | L3MBTL1 inh | GLS inh | JMJD2A Tudor inh | HP1b binding inh | BAZ2B inh
O=c1c2ccccc2n2cnnc2n1-c1ccccc1 | n | n | n | n | n | n
Cc1ccc(NC(=O)CN(C)S(=O)(=O)c2ccc3c(c2)CCC(=O)N3)c(C)c1 | n | x | n | n | n | n
CCc1ccc(NC(=O)CCn2nc(-c3ccccc3OC)c3c(C)cc(C)nc32)cc1 | n | x | n | n | n | n
CC(C)(C)N(Cc1ccccc1)C(=O)COC(=O)CSc1ccc([N+](=O)[O-])cc1 | 40µM | n | n | n | n | n
Cc1ccc(C)c(S(=O)(=O)NCc2ccc(C(=O)N3CCN(c4ccccc4)CC3)cc2)c1 | n | x | n | n | n | n
O=C(O)c1cccc(N/N=C(\N=Nc2ccccc2)c2ccccc2)c1 | u | u | n | 40µM | 35µM | 14µM
COc1ccc(OC)c(NC(=O)c2noc3c2CCCC3)c1 | n | x | n | n | n | n
O=C(NCc1ccco1)C1CCN(C(=O)Cc2ccccc2)CC1 | n[12.7 µM] | n[11.4 µM] | n | n | n | n
Nc1ccc(N2CCCC2)c(S(=O)(=O)Nc2cccc(C(F)(F)F)c2)c1 | x | n | u | 44.7µM | u | x
Cn1c(=O)c2c([nH]c(=S)n2CCCc2ccccc2)n(C)c1=O | n[0.501 µM] | n[2.29 µM] | u | 5.01µM | 15.8µM | 28.2µM
COc1ccc(-c2nc3cnc(N(C)C)nc3n(CCC#N)c2=O)cc1 | n[0.501 µM] | x | x | x | x | x
CCC(CC)C(=O)Nc1ccccc1C(=O)OCc1cc(=O)n2nc(C3CCCCC3)sc2n1 | n | x | n | n | n | n
CCOC(=O)c1ccc(N2CCN(c3cc(C)ccc3C)CC2)c(NC(=O)Nc2ccc(CC)cc2)c1 | n | x | n | n | n | n
CCCN1CNc2c(c(=O)[nH]c(=S)n2CCc2cc(OC)ccc2OC)C1 | x | x | x | n | n | x
CCCOc1ccc(-c2nn(-c3ccccc3)cc2/C=C2\SC(N)=NC2=O)cc1C | n | n | n | n | n | n
COC(=O)c1cc2c(-c3ccccc3)cc3ccccn3c-2c1C(=O)OC | 13µM | x | n | 45µM | u | 13µM
COc1cc2nc(Cl)nc(N3CCN(C)CC3)c2cc1OC | u | x | x | x | x | n
CCc1ccc(NC(=O)CSc2nc(-c3ccc(C)cc3)nc3c2Cc2c(CO)cnc(C)c2O3)cc1 | n[12.7 µM] | n | n | n | n | 50.1µM
Cn1c(N)c(-c2ccccc2)c2ccc([N+](=O)[O-])cc2c1=O | 35µM | x | n | u | u | u
CCc1ccccc1N(CC(=O)N1CCN(c2ccccc2)CC1)S(C)(=O)=O | n | n | n | 79µM | n | x
CC1CCc2onc(C(=O)N3CCN(c4ccc(F)cc4)CC3)c2C1 (stereo unspecified) | n | x | n | n | n | n
Cc1cc(C)n2nc(SCc3cccc(S(=O)(=O)N(C)C)c3)nc2n1 | 45µM | x | n | n | n | n
Cc1ccc(C)c(OCCCCN2CCCCC2)c1 | 25µM | x | n | 32µM | n | n
CCCOC(=O)c1c(-c2ccc(C)cc2C)csc1NC(=O)C1C2CCC(O2)C1C(=O)O (stereo unspecified) | 12.6µM | n | n | 70.8µM | u | n
CCc1ccc(NC(=O)C2CCN(S(=O)(=O)c3cccc(-c4noc(C)n4)c3)CC2)cc1 | n | x | n | n | n | n
SMILES | G9a inh | L3MBTL1 inh | GLS inh | JMJD2A Tudor inh | HP1b binding inh | BAZ2B inh
O=S(=O)(c1ccccc1)C(/C=N\O)/C=C/c1ccccc1 (stereo unspecified) | 7.9µM | n | n | u | n | n
COc1cc(CN(C(=O)Nc2cccc(Cl)c2)c2ccccn2)cc(OC)c1OC | n | x | n | n | n | n
O=[N+]([O-])c1ccc(CSc2nc3ccccc3[nH]2)cc1 | 28µM | n | n | n | n | n
O=c1c(-c2ccc(Cl)cc2)nc2cnc(N3CCOCC3)nc2n1-c1ccccc1 | n[0.501 µM] | x | x | x | x | x
CCOc1ccccc1NC(=O)Cc1coc2c(C)c(C)ccc12 | n | x | n | n | n | n
CN1C2CCC1/C(=C\c1ccccc1F)C(=O)/C2=C/c1ccccc1F | 50.1µM | n | n | n | n | n
O=C(O)C1Cc2c([nH]c3ccccc23)C(c2ccc3c(c2)OCO3)N1 (stereo unspecified) | 35.5µM | n | n | u | n | n
CC(=O)Nc1ccc2c(CSc3nnc(-c4cccnc4)n3-c3ccc(C)cc3C)cc(=O)oc2c1 | 8.91µM | n | n | n | n | u
Cc1ccc2[nH]c(O)c(N=NC(=O)c3ccc(NS(=O)(=O)c4cccs4)cc3)c2c1 | n[12.7 µM] | x | n | u | n | n
CCCS(=O)(=O)c1c(S(=O)(=O)CCC)c2cc(CC)ccn2c1C(=O)c1ccc(Cl)cc1 | n | x | n | n | n | n
O=[N+]([O-])c1ccc2nc(NS(=O)(=O)c3ccc(Cl)cc3)sc2c1 | 14µM | x | n | n | n | u
Cc1cc(C)c2c(=O)cc(C(=O)Nc3sc4c(c3C(=O)NCc3ccccc3)CCCC4)oc2c1 | n | x | n | n | n | n
CN(c1ccc(F)cc1)S(=O)(=O)c1ccc2[nH]cc(C(=O)O)c(=O)c2c1 | u | x | n | n | n | n
CCOc1ccc(OCC)c(NS(=O)(=O)c2cccc3nsnc23)c1 | u | x | n | u | u | 50µM
Fc1ccccc1-n1ncc2c1ncn1nc(Cc3ccccc3)nc21 | n | x | n | n | n | n
COC(=O)c1sc(NC(=S)NNC(=O)c2c(Br)c(C)nn2C)c(C(=O)OC)c1C | x | x | n | 50.1µM | n | 25.1µM
Cc1ccc2c(=O)c(C(=O)c3ccc(F)cc3)cn(CC(=O)NCc3ccccc3Cl)c2n1 | n | x | n | n | n | n
COc1cc(/C=C2/C(=O)NN(c3ccc(C)c(Cl)c3)C2=O)cc([N+](=O)[O-])c1O | 11.2µM | x | n | u | n | 31.6µM
CC1CCN(S(=O)(=O)c2ccc3c(c2)N(CC(=O)N(C)Cc2ccccc2)C(=O)CO3)CC1 | n | x | n | n | n | n
N=c1oc2ccc3ccccc3c2cc1C(N)=S | 20µM | n | n | n | n | n
O=c1[nH]c2ccc(Cl)cc2c(-c2ccccc2)c1N1CCOCC1 | n | n | n | u | n | n
Cc1nc(N)sc1C(=O)Nc1ccccc1 | 50µM | n | n | u | n | n
O=C(C=Cc1ccccc1)c1cc(Br)ccc1O | x | x | n | n | n | x
CC(C)c1ccc(C2c3c(-c4ccccc4O)n[nH]c3C(=O)N2CCc2ccccc2)cc1 (stereo unspecified) | n | x | n | n | n | n
